Assay results reported in ChEMBL document CHEMBL4513216, “Probing the Open Global Health Chemical Diversity Library for Multistage-Active Starting Points for Next-Generation Antimalarials” (ACS Infect Dis, 2020).
Hit rate of the full screen: of about 69,000 compounds, about 8,600 (12%) showed an effect of 50% or more. The full list was thinned out, with strong results kept by preference.

What follows are compounds tested on Plasmodium berghei (assay: Screen against P. berghei liver stage (PbLuc), transformed with Luciferase, at 10uM). Conditions: tested at 10 uM.
Format: functional, HepG2

Structure (SMILES)	INHIBITION [%]
c1cn(-c2cnc(C3CCNCC3)cn2)cn1	26.8
CC(CN1CCCCCC1)NCc1nncn1C1CCCCC1 (stereo unspecified)	75.4
CN(C)C(=O)c1nc(-c2ccc(S(C)(=O)=O)cc2)c2cnccn12	16.8
Cc1ccc(-n2cnc(Cl)c2CO)cc1	40.9
Cc1nn(C)cc1-c1nn2c(C(F)(F)F)nnc2s1	-15.2
Cc1cnn(CCCNC(=O)NCCC(=O)Nc2ccccc2)c1	22.6
CO[C@@H]1CCN(Cc2nccn2C)[C@H]1Cc1cccnc1	32.2
O=C(NCCN1CCOCC1)N(CCCO)C1CCCc2ccccc21 (stereo unspecified)	18.3
N#Cc1ccc(CN(CC(N)=O)C2CCCC2)c(Br)c1	90.2
NC(=O)C1CCN(Cc2cc3c(cc2Br)OCCO3)C1 (stereo unspecified)	71.3
c1cnn(Cc2nnc3n2CCCN(Cc2ccsc2)C3)c1	32.4
CCCS(=O)(=O)N1CCn2cc(CNc3ccccn3)nc2C1	23.3
COCCN(Cc1cccc(O)c1)CC1CC1	45.2
COc1c(C)cnc(CN2CCCCC2CCN2CCOCC2)c1C (stereo unspecified)	56.1
Cn1ccc(C2CCCCN2C(=O)c2cccc(-n3cccn3)c2)n1 (stereo unspecified)	56.1
Cc1ccc(CN2CCc3c(COC(C)C)nn(C)c3C2)s1	22.2
CNc1cncc(C2CCCN2C(=O)c2ccc3c(c2)OCCO3)n1 (stereo unspecified)	30.8
CC(C)OCC(=O)Nc1ccc(Oc2ccc3c(c2)OCO3)nc1	29.9
O=C(Nc1ccccc1)c1ccc2c(c1)C1(CCCCC1)CN2	90.1
O=S(=O)(N1CCCCCC1)N1CCN(Cc2ccc(F)cc2Br)CC1	71.2
COc1ccccc1-n1cc(C(=O)NCCn2nc(C)nc2C)cn1	32.8
CCCn1ncc2c(C(=O)NC(C)Cn3cccn3)cc(C3CC3)nc21 (stereo unspecified)	-24.1
CCc1[nH]nc(NC(=O)c2ccc(Cl)cn2)c1C	-61.3

Structure (SMILES)	INHIBITION [%]
CC1(C(=O)NC2CCCC2)CCCN(c2cnccn2)C1 (stereo unspecified)	-4.51
CN(Cc1nnc2n1CCC2)C(=O)Cc1ccc2c(c1)CCC2	19.2
Cc1nc(C2CCCN(C(=O)c3ccoc3)C2)no1 (stereo unspecified)	11.6
COCC1c2nnn(C)c2CCN1C(=O)COc1ccccc1C (stereo unspecified)	22.2
O=c1cc(CN(Cc2ccco2)C2CC2)nc2ccc(Br)cn12	9.65
Nc1nccc(C2CCCN2CCc2ccccc2)n1 (stereo unspecified)	37.8
CCS(=O)(=O)NCC1Cn2nnc(-c3ccccc3)c2CO1 (stereo unspecified)	54.4
CN1N=C(C(=O)NCCc2csc(-c3ccccc3)n2)CCC1=O	4.95
NCc1cnc(Nc2ccccc2)nc1	23.1
NC(CC1CCCCC1)c1ccccc1 (stereo unspecified)	5.15
O=C(O)c1cc(S(=O)(=O)Nc2cc(Cl)ccc2F)cc2c1OCCO2	27.6
COC(=O)CCn1ccc(=O)c2cc(OC)ccc21	-80.3
Cc1cc(C)c2ncn(CCC(C)O)c(=O)c2c1 (stereo unspecified)	6.28
Cc1nc(C2CCCN2CCS(C)(=O)=O)no1 (stereo unspecified)	26.55
CCn1cc(NC(=O)N2CCN(CCSc3ccccc3)CC2)cn1	-32.35
CC(=O)N1CCCn2nc(CNS(=O)(=O)Cc3ccccc3)cc2C1	-3.83
Cc1nn(C)c2c(NCc3ccccn3)nc(C(C)C)nc12	33.7
Cc1nc2c(cc1C(=O)O)CCN(CC1CC1)CC2	74.9
Cn1cnnc1C1CCCN(C(=O)c2cc(C3CC3)on2)C1 (stereo unspecified)	5.15
Cc1cn2c(n1)CCC(NC(=O)c1ccc(CS(C)(=O)=O)o1)C2 (stereo unspecified)	13.1
c1ncn(CC2CN(CCCOc3ccc4c(c3)OCO4)CCO2)n1 (stereo unspecified)	36.1
O=C1NC(c2ccccc2)=N[C@@]12CC[C@@H]1CN(Cc3ccccc3)C[C@@H]12	-21.3
CN(C)CCOCc1nnc2n1CCN(Cc1ccoc1)CC2	0.618

Structure (SMILES)	INHIBITION [%]
CC(C)N1[C@H](CN2CCCC2)C[C@@H]2CN(C(=O)c3ccoc3)CC[C@@H]21	15.9
Cc1nc(C)c(C(=O)N2CCCC(n3ccnc3C)C2)s1 (stereo unspecified)	21.7
CC(C)CN1CCCC1c1cc[nH]n1 (stereo unspecified)	52.7
CCn1cc(-n2cc3nc(N4CCN(C)CC4)[nH]cc-3c2=O)cn1	-5.53
Cc1cc2c(=O)n3c(nc2s1)CCN(C(=O)c1c(C)noc1C)CC3	41.2
Cc1nc(C(=O)N2CCCC2c2cnn(C)c2)ccc1C#N (stereo unspecified)	13.3
CC(C)c1n[nH]c(C2CN(C(=O)Cn3ccccc3=O)CCO2)n1 (stereo unspecified)	62.1
Cc1nsc(C(=O)NCCc2ccccc2)n1	-67.9
COCCN1C[C@@H]2CN(Cc3ccc(F)cc3)C[C@@H]2C1=O	0.112
Cc1c[nH]nc1C1CCCN1Cc1nccn1C (stereo unspecified)	18.4
Cn1nc(Cn2ccnc2)c2c1CN(Cc1ccoc1)C2	-9.42
CCCNC(=O)Cn1cc(OC)c(=O)cc1CSc1nc(C)cc(C)n1	-3.83
c1cn(-c2nccnc2C2CCCN(C3CCOCC3)C2)cn1 (stereo unspecified)	18.805
CCc1ccc(CN2C[C@@H]3OCCN(c4ccnc(N(C)C)n4)[C@@H]3C2)o1	85.1
CN(CCn1cccn1)c1cc(C(F)(F)F)nc(-c2cccnc2)n1	3.67
Cc1nc2c(c(NCc3ccc(-c4ccccn4)s3)n1)CCNCC2	32.2
Cc1occc1C(=O)N1C[C@@H]2CCCO[C@@H]2[C@H](NC(=O)CC2CC2)C1	62.9
Cn1cc(-c2c(C#N)c(N)nc3c2CCc2[nH]ccc2-3)cc1C#N	50
CCOc1cc(CN(C)CC(=O)O)ccc1OC(F)F	21
O=C(NCc1nn(-c2ccccc2)c2c1CCC2)N1CCCC(O)C1 (stereo unspecified)	-49.4
COCCN(Cc1ccccn1)Cc1sccc1C	15.2
Cc1cccn2cc(CNS(=O)(=O)N3CCOCC3)nc12	19.8
CCN(CC)c1ncc(CNC2CCc3nc(C)nn3C2)s1 (stereo unspecified)	4.22

Structure (SMILES)	INHIBITION [%]
N#Cc1ccc(CNc2cccc(C(=O)N3CCOCC3)c2)cc1	24.2
CCO[C@H]1CO[C@@]2(CCCN(Cc3nc(C)cs3)C2)C1	11.8
CCS(=O)(=O)N1CCC(NC(=O)c2ccccc2O)CC1	-33.32
CC(CN1CCCCCC1)NCc1cc(-c2ccco2)on1 (stereo unspecified)	59.5
CCS(=O)(=O)Nc1ccc2oc(C)c(C(C)=O)c2c1	28.5
CN(C)C(=O)CN1C[C@H]2CC[C@@H](C1)N(Cc1ccc3nsnc3c1)C2	33.8
Cc1nc(CO[C@H]2CN(Cc3cccs3)[C@@H]3COC[C@H]23)cs1	18.2
COc1ccc2c(c1)OCC(CNC1CCc3ncnn3C1)=C2 (stereo unspecified)	35.1
CNC(=O)CCc1cc(C)nc(C2CCCCN2)n1 (stereo unspecified)	26.3
O=C(NCCc1cc2nc(-c3ccncc3)ccn2n1)C1CC1	23.6
CC1=N[C@@]2(CC[C@@H]3CN(Cc4cccc(Cl)c4)C[C@@H]32)C(=O)N1CC1CC1	14.9
CN(Cc1csc(-c2cccs2)n1)C(=O)CCn1ccccc1=O	-33
CC(C)OCCN1CCC(Nc2ncccn2)CC1	55.9
O=C(NCc1nnc2n1CCCC2)N1CCc2sccc2C1	5.7
COc1ncnc(N)c1CNCCc1ccc(-n2cccn2)cc1	16.8
Cc1cc(C)cc(OCn2ccc(C(=O)O)n2)c1	39.1
O=C(C1CCC1)N1CCC(C(=O)N2CCC(c3ccc(F)cc3)C2)CC1 (stereo unspecified)	62.8
CN1CC2(CCCN(c3cnccn3)C2)OC1=O (stereo unspecified)	61
Cc1nc(C2CCCN(C(=O)c3sc(C)nc3C)C2)no1 (stereo unspecified)	43.4
O=C(c1ccccn1)N1CCCC2(CCN(c3ccsc3)C2=O)C1 (stereo unspecified)	35.6
CC(NC(=O)C1CCN(S(N)(=O)=O)CC1)c1cccc(OC(F)F)c1 (stereo unspecified)	17
CN(C)c1ncccc1CNc1cc(N2CCCC2CO)ncn1 (stereo unspecified)	26.4
CNC(=O)[C@@H](CC(C)C)N1CCC[C@H]1C(=O)N(C)Cc1cccnc1	45.1

Structure (SMILES)	INHIBITION [%]
CNc1cc2c(nn1)CCN(C(=O)c1cccc3c1OCCO3)C2	51.1
Cc1cccc(C2CCCCCN2C(=O)c2cn(CC(N)=O)nn2)c1 (stereo unspecified)	-15.245
Cc1cc(C(=O)N(C)C)nc(C2(C)CCCN2c2ccccc2)n1 (stereo unspecified)	23.9035
CC(=O)N1CCN(C(=O)CCCc2nnc(-c3ccccc3)o2)CC1	28.8
O=S(=O)(c1ccc(F)cc1)N1CCN(CCCn2ccnc2)CC1	-49.3
O=C(C1CCC1)N1CCO[C@H]2[C@H](OCCCn3cccn3)CC[C@@H]21	-47.8
CN1CC(=O)N(c2ccccc2)CC12CCN(C(=O)c1cccs1)C2 (stereo unspecified)	17.1
CC(=O)c1c(F)cccc1NCC(O)C(C)(C)C (stereo unspecified)	30.5
Cn1cc(CCNC(=O)CCc2ccc3c(c2)OCO3)cn1	31.3
Cc1ccoc1C1=NNC(=CN2CCn3c(nnc3C(C)C)C2)O1	15.3
CC(C)CC(=O)N1CC[C@H]2N(C)CC[C@@]2(C(=O)Nc2cccnc2)CC1	26.7
CC(C)N1C(=O)C[C@H]2[C@@H]1CCN2C(=O)c1ccco1	53.9
Cc1nsc(C(=O)NCCc2ccc(S(N)(=O)=O)cc2)n1	69.5
CCn1cc(Cl)c(C(=O)NCc2cnn(C)c2)n1	3.46
c1ccc(CN2CCO[C@H]3[C@H](OCCN4CCCC4)CC[C@@H]32)nc1	26.8
CCc1cnc(NCCCN2CCC(O)CC2)nc1	-52.7
CCc1noc(Cn2c(=O)c3c(C(F)(F)F)cc(C)nc3n2C)n1	-7.93
Cc1nc(CN(C)C2CCN(Cc3nc4ccccc4n3C)C2)no1 (stereo unspecified)	48.2
CC(C)Nc1ncnc2c1CCN(C(=O)c1ccccc1F)CC2	32.2
